# In PubChem BioAssay (EPA / NIEHS):
# Active and inactive are the calls of the source. Rule for the calls: active = hit-call score of the fitted dose curve at least 0.9, where 1 is the maximum; inactive = score below 0.9.
# Columns and labels:
# [1] = read-out: Matrix Metallopeptidase 1 (MMP1), MMP1 (gene 4312); assay: BSK_BE3C_MMP1: BioMAP Diversity Plus: BE3C Assay for Matrix Metallopeptidase 1 (MMP1) Biomarker Activity (AID 2283024); settings: primary human bronchial epithelial cells; actives raise or lower the signal
# Summary of the method: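 Human primary bronchial epithelial cells (BE3C system) dosed for 24 h; MMP-1 quantified by ELISA. Bidirectional fit against DMSO; cytotoxicity tracked in parallel cultures by SRB total-protein staining.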
# [2] = BSK_3C_Vis: BioMAP Diversity Plus: 3C Assay for Morphology Visualization (AID 2283025); settings: primary human endothelial cells (HUVEC);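 note: fitted both ways so gain or loss versus DMSO counts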;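 for AC50: light microscopy image of cell morphology used as background control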
# Summary of the method: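 Human umbilical vein endothelial cell morphology was inspected by light microscopy 24 h after chemical dosing; scored bidirectionally relative to DMSO.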
# [3] = BSK_4H_SRB: Viability Assessment in the BioMAP Diversity Plus: 4H Assay (AID 2283027); settings: primary human endothelial cells (HUVEC);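 for AC50: curves fitted both ways versus DMSO so AC50 may be loss or gain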
# Summary of the method: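 Human umbilical vein endothelial cells, 24 h after chemical dosing; total protein measured by 0.1% sulforhodamine B staining after 10% TCA fixation, read at 560 nm. Bidirectional fitting against DMSO.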
# [4] = read-out: Thrombomodulin, THBD (gene 7056); assay: BSK_3C_Thrombomodulin: BioMAP Diversity Plus: 3C Assay for Thrombomodulin Biomarker Activity (AID 2283029); settings: primary human endothelial cells (HUVEC); actives raise or lower the signal
# Summary of the method: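 Human umbilical vein endothelial cells were exposed to chemicals for 24 h; cell-surface thrombomodulin quantified by ELISA, with bidirectional fitting against DMSO baseline.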
# [5] = read-out: Urokinase-type plasminogen activator receptor (uPAR), PLAUR (gene 5329); assay: BSK_4H_uPAR: BioMAP Diversity Plus: 4H Assay for Urokinase-type plasminogen activator receptor (uPAR) Biomarker Activity (AID 2283030); settings: primary human endothelial cells (HUVEC); actives raise or lower the signal
# Summary of the method: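 Cell-surface uPAR ELISA signal, measured 24 h after dosing human umbilical vein endothelial cells, was analyzed with bidirectional fitting relative to DMSO. Parallel SRB staining of total protein tracked overt cytotoxicity.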
# [6] = read-out: Vascular endothelial growth factor receptor 2 (Homo sapiens) (UniProt P35968); assay: BSK_4H_VEGFRII: BioMAP Diversity Plus: 4H Assay for Vascular endothelial growth factor receptor 2 (VEGFR2) Biomarker Activity (AID 2283031); settings: primary human endothelial cells (HUVEC); actives raise or lower the signal;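 for AC50: cell-surface VEGFR2 protein level quantified by ELISA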
# Summary of the method: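 ELISA read-out of VEGFRII in primary human umbilical vein endothelium, taken 24 h after chemical treatment. Responses are expressed relative to DMSO, with bidirectional fitting.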
# [7] = read-out: Vascular cell adhesion molecule 1 (VCAM1), VCAM1 (gene 7412); assay: BSK_4H_VCAM1: BioMAP Diversity Plus: 4H Assay for Vascular cell adhesion molecule 1 (VCAM1) Biomarker Activity (AID 2283033); settings: primary human endothelial cells (HUVEC); actives raise or lower the signal
# Summary of the method: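 Primary human umbilical vein endothelial cells, 4H stimulation system, treated for 24 h; cell-surface VCAM-1 quantified by ELISA. Bidirectional fitting against DMSO; cytotoxicity tracked by SRB total-protein staining in parallel cultures.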
# [8] = read-out: Interferon-gamma inducible Protein 10 (IP10), CXCL10 (gene 3627); assay: BSK_BE3C_IP10: BioMAP Diversity Plus: BE3C Assay for Interferon-gamma inducible Protein 10 (IP10) Biomarker Activity (AID 2283034); settings: primary human bronchial epithelial cells; actives raise or lower the signal
# Summary of the method: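 Primary human bronchial epithelial cells, with IP-10 measured by ELISA 24 hours after chemical dosing. Bidirectional fit against DMSO; cytotoxicity checked by SRB total protein staining in parallel cultures.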
# [9] = read-out: Monokine induced gamma interferon (MIG), CXCL9 (gene 4283); assay: BSK_BE3C_MIG: BioMAP Diversity Plus: BE3C Assay for Monokine induced gamma interferon (MIG) Biomarker Activity (AID 2283035); settings: primary human bronchial epithelial cells; actives raise or lower the signal;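 for outcome: MIG protein measured by ELISA in BE3C cultures after 24 h of dosing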
# Summary of the method: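 Primary human bronchial epithelial cells treated for 24 h; MIG levels measured by ELISA, fitted bidirectionally versus DMSO. Parallel SRB total-protein staining assessed cytotoxicity.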
# [10] = read-out: Plasminogen activator inhibitor-1 (PAI1), SERPINE1 (gene 5054); assay: BSK_BE3C_PAI1: BioMAP Diversity Plus: BE3C Assay for Plasminogen activator inhibitor-1 (PAI1) Biomarker Activity (AID 2283037); settings: primary human bronchial epithelial cells; actives raise or lower the signal
# Summary of the method: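 Primary human bronchial epithelial cells (BE3C system) exposed 24 h; PAI-1 quantified by ELISA. Parallel sulforhodamine B staining of total protein flags cytotoxicity. Bidirectional fit versus DMSO.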
# [11] = read-out: urokinase plasminogen activator (uPA), PLAU (gene 5328); assay: BSK_BE3C_uPA: BioMAP Diversity Plus: BE3C Assay for urokinase plasminogen activator (uPA) Biomarker Activity (AID 2283038); settings: primary human bronchial epithelial cells; actives raise or lower the signal;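 for outcome: uPA protein level quantified by ELISA in cell cultures; uPA read one day after compound addition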
# Summary of the method: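 Bronchial epithelial cells (human, primary); chemical 24 h; uPA by ELISA; bidirectional fit vs DMSO. SRB (0.1%, after 10% TCA fixation, 560 nm) in parallel cultures for cytotoxicity.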
# [12] = read-out: Urokinase-type plasminogen activator receptor (uPAR), PLAUR (gene 5329); assay: BSK_BE3C_uPAR: BioMAP Diversity Plus: BE3C Assay for Urokinase-type plasminogen activator receptor (uPAR) Biomarker Activity (AID 2283039); settings: primary human bronchial epithelial cells; actives raise or lower the signal;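 for outcome: cells exposed to compound for one day before measurement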
# Summary of the method: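 Primary human bronchial epithelial cells dosed for 24 h; uPAR quantified by ELISA with bidirectional fitting against DMSO. Overt cytotoxicity assessed in parallel cultures by SRB total-protein staining (0.1% SRB, 560 nm).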
# [13] = read-out: Interleukin-6 (IL6), IL6 (gene 3569); assay: BSK_CASM3C_IL6: BioMAP Diversity Plus: CASM3C Assay for Interleukin-6 (IL6) Biomarker Activity for (AID 2283040); settings: primary human coronary artery smooth muscle cells; actives raise or lower the signal
# [14] = read-out: Tissue plasminogen activator (tPA), PLAT (gene 5327); assay: BSK_BE3C_tPA: BioMAP Diversity Plus: BE3C Assay for Tissue plasminogen activator (tPA) Biomarker Activity (AID 2283041); settings: primary human bronchial epithelial cells; actives raise or lower the signal;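 for outcome: tPA level quantified by ELISA one day after compound addition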
# Summary of the method: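 Primary human bronchial epithelial cells in the BE3C system, exposed to compound for 24 h. tPA was quantified by ELISA; DMSO served as baseline, with gain or loss of signal fitted. Cytotoxicity checked in parallel cultures by SRB total-protein staining.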
# [15] = read-out: Interleukin-8 (IL8), CXCL8 (gene 3576); assay: BSK_CASM3C_IL8: BioMAP Diversity Plus: CASM3C Assay for Interleukin-8 (IL8) Biomarker Activity (AID 2283042); settings: primary human coronary artery smooth muscle cells; actives raise or lower the signal;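 note: IL-8 protein level quantified by ELISA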
# [16] = read-out: Human Leukocyte Antigen - DR isotype (HLADR), HLA-DRA (gene 3122); assay: BSK_CASM3C_HLADR: BioMAP Diversity Plus: CASM3C Assay for Human Leukocyte Antigen - DR isotype (HLADR) Biomarker Activity (AID 2283043); settings: primary human coronary artery smooth muscle cells; actives raise or lower the signal;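 note: cell-surface HLA-DR protein level quantified by ELISA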
# [17] = BSK_BE3C_SRB: Viability Assessment in the BioMAP Diversity Plus: BE3C Assay (AID 2283028); settings: primary human bronchial epithelial cells;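 for AC50: fitted both ways so AC50 may mark signal gain or loss versus DMSO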
# Summary of the method: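 Cells (human bronchial epithelial, primary) are treated with chemicals, and after 24 h the parallel cultures are fixed in 10% TCA. These are then stained with 0.1% SRB and read at 560 nm. Gain or loss of signal is fitted relative to DMSO.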
# [18] = read-out: Human Leukocyte Antigen - DR isotype (HLADR), HLA-DRA (gene 3122); assay: BSK_BE3C_HLADR: BioMAP Diversity Plus: BE3C Assay for Human Leukocyte Antigen - DR isotype (HLADR) Biomarker Activity (AID 2283032); settings: primary human bronchial epithelial cells; actives raise or lower the signal
# Summary of the method: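 Human primary bronchial epithelial cells (BE3C system) exposed to compound for 24 hours; cell-surface HLA-DR measured by ELISA, fitted bidirectionally relative to DMSO. Total protein by SRB in parallel cultures tracked cytotoxicity.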
# [19] = read-out: Transforming growth factor beta 1 (TGFb1), TGFB1 (gene 7040); assay: BSK_BE3C_TGFb1: BioMAP Diversity Plus: BE3C Assay for Transforming growth factor beta 1 (TGFb1) Biomarker Activity (AID 2283036); settings: primary human bronchial epithelial cells; actives raise or lower the signal
# Summary of the method: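 Primary human bronchial epithelial cells dosed with chemical; TGF-b1 measured by ELISA 24 h after dosing. Bidirectional curve fitting against DMSO negative control; SRB total-protein staining in parallel cultures gauged cytotoxicity.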
smiles,measurement,setting,value
Oc1c(Br)cc(Br)cc1Br,outcome,[1],inactive
same,outcome,[2],inactive
same,AC50,[3],29.5 µM (active)
same,outcome,[4],inactive
same,outcome,[5],inactive
same,AC50,[6],27.3 µM (active)
same,AC50,[7],20 µM (active)
same,AC50,[8],20 µM (active)
same,outcome,[9],inactive
same,outcome,[10],inactive
same,outcome,[11],inactive
same,AC50,[12],20 µM (active)
same,outcome,[13],inactive
same,outcome,[14],inactive
same,outcome,[15],inactive
same,outcome,[16],inactive
O=c1oc2ccccc2c(O)c1C(CC(O)c1ccc(-c2ccc(Br)cc2)cc1)c1ccccc1 (centres undefined),AC50,[1],9.43 µM (active)
same,AC50,[2],12.6 µM (active)
same,AC50,[3],12.7 µM (active)
same,AC50,[17],5.05 µM (active)
same,outcome,[4],inactive
same,AC50,[5],6.9 µM (active)
same,AC50,[6],5.2 µM (active)
same,AC50,[7],13.9 µM (active)
same,AC50,[8],5.4 µM (active)
same,AC50,[9],10.5 µM (active)
same,AC50,[10],0.915 µM (active)
same,AC50,[11],5.29 µM (active)
same,AC50,[12],5.34 µM (active)
same,AC50,[13],25 µM (active)
same,AC50,[14],0.837 µM (active)
same,AC50,[15],0.0413 µM (active)
same,AC50,[16],4.99 µM (active)
Cc1ccc(OP(=O)(Oc2ccc(C)cc2C)Oc2ccc(C)cc2C)c(C)c1,outcome,[1],inactive
same,outcome,[2],inactive
same,outcome,[3],inactive
same,outcome,[17],inactive
same,outcome,[4],inactive
same,outcome,[5],inactive
same,outcome,[6],inactive
same,outcome,[18],inactive
same,outcome,[7],inactive
same,outcome,[8],inactive
same,outcome,[9],inactive
same,AC50,[10],6.01 µM (active)
same,outcome,[11],inactive
same,outcome,[12],inactive
same,outcome,[13],inactive
same,AC50,[14],3.86 µM (active)
same,outcome,[15],inactive
same,outcome,[16],inactive
Nc1ccc(N)cc1,outcome,[1],inactive
same,AC50,[2],19.9 µM (active)
same,outcome,[3],inactive
same,outcome,[17],inactive
same,outcome,[4],inactive
same,outcome,[5],inactive
same,outcome,[6],inactive
same,outcome,[7],inactive
same,outcome,[8],inactive
same,outcome,[9],inactive
same,outcome,[19],inactive
same,outcome,[10],inactive
same,outcome,[11],inactive
same,outcome,[12],inactive
same,outcome,[13],inactive
same,outcome,[14],inactive
same,outcome,[15],inactive
same,outcome,[16],inactive
Cc1ccccc1OP(=O)(Oc1ccccc1)Oc1ccccc1,AC50,[1],6.66 µM (active)
same,AC50,[2],11.6 µM (active)
same,AC50,[3],20 µM (active)
same,outcome,[17],inactive
same,outcome,[4],inactive
same,AC50,[5],32.2 µM (active)
same,AC50,[6],20 µM (active)
same,AC50,[7],26.1 µM (active)
same,outcome,[8],inactive
same,outcome,[9],inactive
same,outcome,[10],inactive
same,outcome,[11],inactive
same,outcome,[12],inactive
same,outcome,[13],inactive
same,outcome,[14],inactive
same,outcome,[15],inactive
same,outcome,[16],inactive
CCOC(=O)CC(=O)CCl,outcome,[1],inactive
same,outcome,[2],inactive
same,outcome,[3],inactive
same,outcome,[17],inactive
same,AC50,[4],4.35 µM (active)
same,outcome,[5],inactive
same,outcome,[6],inactive
same,AC50,[7],20 µM (active)
same,AC50,[8],20 µM (active)
same,outcome,[9],inactive
same,AC50,[19],5.96 µM (active)
same,outcome,[10],inactive
same,AC50,[11],4.09 µM (active)
same,outcome,[12],inactive
same,AC50,[13],28.8 µM (active)
same,AC50,[14],3.97 µM (active)
same,outcome,[15],inactive
same,AC50,[16],8.67 µM (active)
CCOP(=O)(OCC)SCCSCC,outcome,[1],inactive
same,outcome,[2],inactive
same,outcome,[3],inactive
same,outcome,[17],inactive
same,outcome,[4],inactive
same,outcome,[5],inactive
same,outcome,[6],inactive
same,outcome,[7],inactive
same,outcome,[8],inactive
same,outcome,[9],inactive
same,outcome,[10],inactive
same,outcome,[11],inactive
same,outcome,[12],inactive
same,outcome,[13],inactive
same,outcome,[14],inactive
same,outcome,[15],inactive
same,outcome,[16],inactive
C#CCOC(=O)/C=C(C)/C=C/CC(C)CCCC(C)C (centres undefined),outcome,[1],inactive
same,AC50,[2],39.8 µM (active)
same,AC50,[3],33.2 µM (active)
same,outcome,[17],inactive
same,outcome,[4],inactive
same,outcome,[5],inactive
same,AC50,[6],31.5 µM (active)
same,outcome,[18],inactive
same,AC50,[7],26.4 µM (active)
same,AC50,[8],1.32 µM (active)
same,outcome,[9],inactive
same,outcome,[10],inactive
same,outcome,[11],inactive
same,outcome,[12],inactive
same,outcome,[13],inactive
same,outcome,[14],inactive
same,outcome,[15],inactive
same,AC50,[16],3.97 µM (active)
